Counter-ions that a name gives are not always drawn. ± gives the standard deviation of the averaged measurements.
Test system: Saccharomyces cerevisiae BY4741 SeMeCo community
Assay: mean cell size (pixel area) (pixels); higher = larger cells
Details: 10 µM; 24 h; SM minimal medium
How it was run: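 A fluorescent Saccharomyces cerevisiae BY4741 community carrying four plasmids was used, with each plasmid complementing one auxotrophy and bearing a fluorescent marker. An overnight preculture at OD600 = 1.0 was diluted to OD600 = 0.3, and 70 µl went into 384-well plates acoustically predosed with drug (final 10 µM) in SM medium for 24 h. After paraformaldehyde fixation, cells were imaged by automated confocal microscopy and analysed in Harmony, giving the mean cell pixel area per well. Each value is the average of 3 replicates. Same SeMeCo high-content imaging drug screen: Selleck FDA-approved drugs at 10 µM, 24 h in SM medium, 384-well plates, 3 replicates.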

**Q.** CC1(C)S[C@@H]2[C@H](NC(=O)[C@H](N)c3ccccc3)C(=O)N2[C@H]1C(=O)OCOC(=O)[C@@H]1N2C(=O)C[C@H]2S(=O)(=O)C1(C)C [Sultamicillin] was tested. Which mean cell size did it give?
**A.** 12.26 ± 0.082

**Q.** For C[C@@H](O)[C@H]1C(=O)N2C(C(=O)O)=C(S[C@@H]3CN[C@H](C(=O)N(C)C)C3)[C@H](C)[C@H]12 [Meropenem Trihydrate], which mean cell size is on record?
**A.** 12.6 ± 0.27

**Q.** For O=C1[C@H]2CCCC[C@H]2C(=O)N1CCCCN1CCN(c2nsc3ccccc23)CC1 [Perospirone hydrochloride], which mean cell size is on record?
**A.** 12.5 ± 0.18

**Q.** Which mean cell size does the source give for CCN1CCN(C(=O)N[C@@H](C(=O)N[C@@H]2C(=O)N3C(C(=O)O)=C(CSc4nnnn4C)CS[C@H]23)c2ccc(O)cc2)C(=O)C1=O [Cefoperazone] here?
**A.** 12.5 ± 0.21

**Q.** With Clc1ccc(C(Cn2ccnc2)OCc2ccsc2Cl)c(Cl)c1 (stereo not given) [Tioconazole] as the compound, how does the mean cell size read?
**A.** 12.1 ± 0.12

**Q.** For C[N+]1(C)CCC(OC(=O)C(O)(c2ccccc2)C2CCCC2)C1 (stereo not given) [Glycopyrrolate], which mean cell size is on record?
**A.** 12.32 ± 0.11

**Q.** How did the mean cell size turn out when C[C@]12CC[C@@H]3c4ccc(O)cc4CC[C@H]3[C@@H]1CCC2=O [Estrone] was run?
**A.** 12.48 ± 0.098

**Q.** How did the mean cell size turn out when CCCNC(C)C(=O)Nc1ccccc1C (stereo not given) [Prilocaine] was run?
**A.** 12.51 ± 0.059

**Q.** Which mean cell size does the source give for CCC(C)(C)c1ccc(CC(C)CN2C[C@@H](C)O[C@@H](C)C2)cc1 (stereo not given in full) [Amorolfine HCl] here?
**A.** 12 ± 0.35

**Q.** With C[C@]12CC[C@@H]3c4ccc(O)cc4C[C@@H](CCCCCCCCC[S+]([O-])CCCC(F)(F)C(F)(F)F)[C@H]3[C@@H]1CC[C@@H]2O (stereo not given in full) [Fulvestrant] as the compound, how does the mean cell size read?
**A.** 12.4 ± 0.074

**Q.** For COc1ccc([C@H]2CNC(=O)C2)cc1OC1CCCC1 [S- (+)-Rolipram], which mean cell size is on record?
**A.** 12.43 ± 0.11

**Q.** Which mean cell size does the source give for CC1=C(C(=O)OC(C)C)C(c2cccc([N+](=O)[O-])c2)C(C(=O)OC2CN(C(c3ccccc3)c3ccccc3)C2)=C(N)N1 (stereo not given) [Azelnidipine] here?
**A.** 12.5 ± 0.34

**Q.** Which mean cell size does the source give for Cc1onc(-c2c(Cl)cccc2Cl)c1C(=O)N[C@@H]1C(=O)N2[C@@H]1SC(C)(C)[C@@H]2C(=O)O [Dicloxacillin Sodium] here?
**A.** 12.4 ± 0.18

**Q.** CCC1(c2ccccc2)C(=O)NCNC1=O [Primidone] was tested. Which mean cell size did it give?
**A.** 12.6 ± 0.23

**Q.** With COC(=O)C1=C(C)NC(C)=C(C(=O)OC2CCCN(Cc3ccccc3)C2)C1c1cccc([N+](=O)[O-])c1 (stereo not given) [Benidipine HCl] as the compound, how does the mean cell size read?
**A.** 12.4 ± 0.23

**Q.** Which mean cell size does the source give for Cc1nnc(SCC2=C(C(=O)O)N3C(=O)[C@@H](NC(=O)Cn4cc(Cl)c(=O)c(Cl)c4)[C@H]3SC2)s1 [Cefazedone] here?
**A.** 12.5 ± 0.39

**Q.** For CN(C)CCn1nnnc1SCC1=C(C(=O)O)N2C(=O)[C@@H](NC(=O)Cc3csc(N)n3)[C@H]2SC1 [Cefotiam hydrochloride], which mean cell size is on record?
**A.** 12.24 ± 0.031

**Q.** With NC(=O)C(c1ccccc1)(c1ccccc1)[C@@H]1CCN(CCc2ccc3c(c2)CCO3)C1 [Darifenacin HBr] as the compound, how does the mean cell size read?
**A.** 12.4 ± 0.39

**Q.** How did the mean cell size turn out when O=C(O)c1cccnc1Nc1cccc(C(F)(F)F)c1 [Niflumic acid] was run?
**A.** 12.9 ± 0.17

**Q.** How did the mean cell size turn out when C[C@@H](O)[C@H]1C(=O)N2C(C(=O)O)=C(S[C@@H]3CN[C@H](C(=O)N(C)C)C3)[C@H](C)[C@H]12 [Meropenem] was run?
**A.** 12.4 ± 0.19

**Q.** For O=c1c(-c2ccc(O)cc2)coc2c([C@@H]3O[C@H](CO)[C@@H](O)[C@H](O)[C@H]3O)c(O)ccc12 [Puerarin], which mean cell size is on record?
**A.** 12.55 ± 0.11

**Q.** CCOc1cc(N)c(Cl)cc1C(=O)NCC1CN(Cc2ccc(F)cc2)CCO1 (stereo not given) [Mosapride Citrate] was tested. Which mean cell size did it give?
**A.** 12.5 ± 0.12

**Q.** Which mean cell size does the source give for COc1ccc2c(c1)c(CC(=O)OCC(=O)O)c(C)n2C(=O)c1ccc(Cl)cc1 [Acemetacin] here?
**A.** 12.45 ± 0.094

**Q.** For CN1C2CCCC1CC(NC(=O)c1nn(C)c3ccccc13)C2 (stereo not given) [Granisetron HCl], which mean cell size is on record?
**A.** 11.8 ± 0.16

**Q.** Which mean cell size does the source give for O=C(Nc1ccc(Oc2ccc(Cl)cc2)c(Cl)c1)c1cc(I)cc(I)c1O [Rafoxanide] here?
**A.** 12.2 ± 0.19

**Q.** For CC[C@H](C)[C@H](N)C1=N[C@H](C(=O)N[C@@H](CC(C)C)C(=O)N[C@H](CCC(=O)O)C(=O)N[C@H](C(=O)N[C@H]2CCCCNC(=O)[C@H](CC(N)=O)NC(=O)[C@@H](CC(=O)O)NC(=O)[C@H](Cc3cnc[nH]3)NC(=O)[C@@H](Cc3ccccc3)NC(=O)[C@H]([C@@H](C)CC)NC(=O)[C@@H](CCCN)NC2=O)[C@@H](C)CC)CS1 [Bacitracin], which mean cell size is on record?
**A.** 12 ± 0.24

**Q.** With CC(=O)OCC(COC(C)=O)OC(C)=O [Triacetin] as the compound, how does the mean cell size read?
**A.** 12.4 ± 0.15

**Q.** For NC(CO)(CO)CO [Trometamol], which mean cell size is on record?
**A.** 12.2 ± 0.18

**Q.** How did the mean cell size turn out when CC(C)[C@H](N)C(=O)OCCOCn1cnc2c(=O)nc(N)[nH]c21 [Valaciclovir HCl] was run?
**A.** 12.3 ± 0.16

**Q.** How did the mean cell size turn out when CC[C@@]1(O)C(=O)OCc2c1cc1n(c2=O)Cc2cc3cc(O)ccc3nc2-1 [(S)-10-Hydroxycamptothecin] was run?
**A.** 12.41 ± 0.077

**Q.** With Clc1ccc(COC(Cn2ccnc2)c2ccc(Cl)cc2Cl)c(Cl)c1 (stereo not given) [Miconazole Nitrate] as the compound, how does the mean cell size read?
**A.** 12.3 ± 0.19

**Q.** For Cc1cccc(C)c1OCC(C)N (stereo not given) [Mexiletine HCl], which mean cell size is on record?
**A.** 12.3 ± 0.13

**Q.** How did the mean cell size turn out when OC(c1ccccc1)(c1ccccc1)C12CC[N+](CCOCc3ccccc3)(CC1)CC2 [Umeclidinium bromide] was run?
**A.** 12.49 ± 0.074

**Q.** For C=C[C@]1(C)C[C@@H](OC(=O)CSC(C)(C)CNC(=O)[C@H](N)C(C)C)[C@]2(C)[C@H](C)CC[C@]3(CCC(=O)[C@H]32)[C@@H](C)[C@@H]1O [Valnemulin HCl], which mean cell size is on record?
**A.** 12.3 ± 0.19

**Q.** With CN(C)CCOc1ccc(/C(=C(/CCCl)c2ccccc2)c2ccccc2)cc1 [Toremifene Citrate] as the compound, how does the mean cell size read?
**A.** 12.1 ± 0.2

**Q.** Which mean cell size does the source give for Cc1c(-c2ccc(O)cc2)n(Cc2ccc(OCCN3CCCCCC3)cc2)c2ccc(O)cc12 [Bazedoxifene Acetate] here?
**A.** 12.6 ± 0.073

**Q.** Which mean cell size does the source give for C#C[C@]1(O)CC[C@H]2[C@@H]3CCC4=CCCC[C@@H]4[C@H]3C(=C)C[C@@]21CC [Desogestrel] here?
**A.** 12.3 ± 0.29

**Q.** How did the mean cell size turn out when O=C1NC(=O)C(c2ccccc2)(c2ccccc2)N1 [Phenytoin] was run?
**A.** 12.39 ± 0.12

**Q.** How did the mean cell size turn out when CCCCCOc1ccc(-c2cc(-c3ccc(C(=O)N[C@H]4C[C@@H](O)[C@@H](O)NC(=O)[C@@H]5[C@@H](O)[C@@H](C)CN5C(=O)[C@H]([C@H](O)CC(N)=O)NC(=O)[C@H]([C@H](O)[C@@H](O)c5ccc(O)c(OS(=O)(=O)O)c5)NC(=O)[C@@H]5C[C@@H](O)CN5C(=O)[C@H]([C@@H](C)O)NC4=O)cc3)no2)cc1 [Micafungin Sodium] was run?
**A.** 12.4 ± 0.26

**Q.** CN(C)[C@@H](CCOc1cccc2ccccc12)c1ccccc1 [Dapoxetine HCl] was tested. Which mean cell size did it give?
**A.** 12.3 ± 0.037
